Test results reported in PubChem BioAssay AID493170 (National Center for Advancing Translational Sciences (NCATS), 2011).
Results filed as inconclusive are left out. Unmarked numbers belong to inactive results. Active and inactive are the calls of the source. The call rests on the fitted dose curve; in most records, active means well fitted inhibition curve with a large enough effect; inconclusive means small, poorly fitted or top-dose-only effect, or effect the other way; inactive means flat fitted curve, though single readings scatter.

Each compound was assayed against Ubiquitin carboxyl-terminal hydrolase 2 (Homo sapiens) (UniProt O75604) (assay: Ub-rhodamine 110 based assay for inhibitors Ubiquitin-specific Protease USP2a). Details: USP2a Ub-rhodamine110 cleavage, fluorescence; series mostly up to 38.3 µM; activity change, negative = inhibition: at the top concentration.
Outline: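 Kinetic fluorescence (485/531 nm) read each minute over 7 min after adding Ub-Rhod110 (150 nM final) to USP2a (5 nM final). The enzyme had 30 min RT exposure to compounds beforehand in Tris pH 8.0 buffer with CaCl2, CHAPS and beta-ME.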
Further: nearly all actives have a fitted effect of over 50% in size.
On the % scale 0 is the no-effect control and ±100 the full control effect; potency means the concentration at half of the fitted maximal effect.

Sequence of Ubiquitin carboxyl-terminal hydrolase 2 (Homo sapiens) (O75604 whole entry, looked up): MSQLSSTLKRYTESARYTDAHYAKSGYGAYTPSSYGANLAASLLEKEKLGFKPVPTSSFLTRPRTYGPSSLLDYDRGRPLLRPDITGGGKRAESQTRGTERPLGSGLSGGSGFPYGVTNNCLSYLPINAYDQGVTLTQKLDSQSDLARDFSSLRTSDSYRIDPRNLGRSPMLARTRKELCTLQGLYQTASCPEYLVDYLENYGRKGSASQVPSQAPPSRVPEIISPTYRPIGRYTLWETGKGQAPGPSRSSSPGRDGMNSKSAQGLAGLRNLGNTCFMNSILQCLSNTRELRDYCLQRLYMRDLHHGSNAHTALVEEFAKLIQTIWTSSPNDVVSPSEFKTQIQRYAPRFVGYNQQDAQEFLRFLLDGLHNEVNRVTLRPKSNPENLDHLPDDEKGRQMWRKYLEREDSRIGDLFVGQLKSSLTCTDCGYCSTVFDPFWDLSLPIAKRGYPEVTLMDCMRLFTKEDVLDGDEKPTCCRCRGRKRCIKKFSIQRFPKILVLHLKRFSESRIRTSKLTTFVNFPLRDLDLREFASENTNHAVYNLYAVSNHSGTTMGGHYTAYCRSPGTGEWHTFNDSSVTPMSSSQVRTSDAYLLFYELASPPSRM

Point of comparison: COCCCNC(=O)C1CCN(c2nc(C)cc(C)n2)CC1, “activity change, negative = inhibition” value -9.82%. Against it:
- C=CC[C@@H](CC(=O)N(CCO)Cc1ccccc1)C(=O)NCCOC(=O)[C@H](CC=C)CC(=O)OC(C)(C)C — higher, 2.02%
- COC(=O)c1nnn(-c2nonc2N)c1CSc1ccccn1 — higher, -6.42%
- O=C(OCc1ccccc1)C1CCCN1C(=O)c1cccs1 (stereo not given) — higher, -1.26%
- CCCCc1ccc(/C=C2/C(=O)ON=C2c2ccccc2)s1 — higher, -9.15%
- Cc1cc(NC(=O)COC(=O)CCCOc2ccc(Cl)cc2C)no1 — higher, -2.52%
- CCOc1ccccc1C(=O)Nc1nnc(C(C)C)s1 — lower, -14.6%
- COCc1c(C(=O)OCC(=O)c2c(N)n(CC(C)C)c(=O)n(C)c2=O)oc2ccccc12 — lower, -21.8%
- Cc1ccc(N(CC(=O)Nc2ccc(S(=O)(=O)N3CCOCC3)cc2)S(C)(=O)=O)cc1C — higher, -7.14%
- O=C(Nc1cccc(Cl)c1)Nc1nnc(CC2=CCCCC2)s1 — higher, -2.08%
- Cc1c(O)c(CN2CCCC2)cc2c3c(c(=O)oc12)CCC3 — higher, 2.28%
- COC(=O)c1[nH]c2ccc(C)cc2c1NC(=O)CN1CCCc2ccccc21 — lower, -15.7%
- Cc1ccc(NC(=O)Cn2nc(C)c3ccccc3c2=O)cc1F — higher, -5.77%
- Cc1ccc(CNC(=O)CCNS(=O)(=O)c2ccc(C)cc2)cc1 — higher, -6.2%
- C=CC[C@H](CC(=O)N[C@H](CO)Cc1ccccc1)C(=O)N[C@H](COC(=O)[C@@H](CC=C)CC(=O)OC(C)(C)C)Cc1c[nH]c2ccccc12 — lower, -11.3%
- O=C1OC[C@@H]2CCCN2C(=O)[C@@H](CC(=O)N(CCO)Cc2ccccc2)C/C=C\C[C@@H]1Cc1ccc(F)cc1 — higher, -2.99%
- CC(C)(C)NC(=O)CSc1nc(O)cc(=O)n1-c1ccccc1F — higher, -5.04%
- CCCSCCCNC(=O)CC1Oc2ccccc2NC1=O (stereo not given) — lower, -16.1%
- CC(C)CC(c1nnnn1CC1CCCO1)N1CCN(c2nc3ccccc3s2)CC1 (stereo not given) — higher, -9.59%
- O=[N+]([O-])c1c(NCCO)cc(N2CCN(Cc3ccc4c(c3)OCO4)CC2)c2nonc12 — higher, 2.52%
- COc1ccc(-n2c(=S)[nH]c3cc(C(=O)NCc4ccc(F)cc4)ccc3c2=O)c(OC)c1 — lower, -19.6%
- O=C(Nc1cccc(C(F)(F)F)c1)/C(=C\c1ccco1)NC(=O)c1cccs1 — higher, -4.02%
- CC(C)(C)[C@H]1COC(=O)[C@@H](Cc2ccc(F)cc2)C/C=C\C[C@@H](CC(=O)N[C@@H](CO)Cc2ccccc2)C(=O)N1 — higher, 0.71%
- Nc1cc(N)nc(SCC(=O)N2CCCCC2)n1 — higher, -5.91%
- Cc1nc2n(n1)CC(O)CS2 (stereo not given) — higher, -3.3%
- Cc1nc(NC(C)C)c2cnn(CCc3ccccc3)c2n1 — higher, -4.79%
- O=C(NCCN1C(=O)CSC1=O)C1CC(=O)N(c2ccccc2)C1 (stereo not given) — higher, -2.6%
- Nc1nc(NCCO)nc(NCC2CCCO2)c1[N+](=O)[O-] (stereo not given) — higher, -7.49%
- CCOC(=O)COc1ccccc1/C=N/O — higher, -0.957%
- Cc1ccc(C(=O)N/C(=C/c2ccco2)C(=O)Nc2cccc(C(=O)O)c2)cc1 — higher, 1.46%
- CCC(C)NC(=O)CSC1=Nc2ccccc2C2=NC(c3ccccc3)C(=O)N12 (stereo not given) — lower, -14%
- CC(CN1CCCCC1)OC(=O)c1ccc(Cl)cc1 (stereo not given) — higher, 1.02%
- C[C@@H]1CN([C@@H](C)CO)C(=O)c2cc(NC(=O)CCC(F)(F)F)ccc2O[C@H]1CN(C)S(=O)(=O)c1ccc(Cl)cc1 — higher, -7.59%
- CC1(C)CC(=O)C=C(NCc2cccs2)C1 — higher, 14.1%
- O=C(NC1CCCCC1)C(c1ccco1)N(Cc1ccco1)C(=O)c1ccco1 (stereo not given) — lower, -21.9%

For Cc1ccc(NC(=O)CN2C(=O)N/C(=C/c3ccco3)C2=O)cc1, the Potency was 3.98 µM (active).
In the case of Cc1cc(/C=C2\C(=N)N3N=C(c4ccco4)SC3=NC2=O)c(C)n1Cc1ccccc1, the Potency is reported as 7.08 µM (active).
For Cc1ccc(N=C2NC(=O)/C(=C/C=C/c3ccco3)S2)cc1C, the Potency was 5.01 µM (active).
With O=[N+]([O-])c1cc(-c2ccc(/C=N\n3cnnc3)o2)cc([N+](=O)[O-])c1 the Potency was 11.2 µM (active).
In the case of Cc1cccc(C)c1-n1cccc1/C=C1\SC(=S)N(c2cccc(C(=O)O)c2)C1=O, the Potency is reported as 7.94 µM (active).
